Experimental data: PubChem BioAssay (NCI)
This is part of a sample that, as a whole, favours compounds with a hit. Of some 83,000 tested, about 20% had one in any assay.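 For each line, cells grew in 96-well plates with the test compound present at a single concentration for 48 hours.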 A number with no mark means an inactive call. Calls of active or inactive are those of the source. The calls were made as follows: active = growth percent below 10; inactive = the rest.

Key:
Test in all cases: NCI-60 one-dose screen, 48 h (100 = growth as untreated, 0 = no growth, -100 = all killed)
HCT-15 colon = conditions: 10 µM unless noted
HT29 colon = conditions: 10 µM unless noted
SNB-75 CNS = conditions: 10 µM unless noted
U251 CNS = conditions: 10 µM unless noted
PC-3 prostate = conditions: 10 µM unless noted
SK-MEL-5 melanoma = conditions: 10 µM unless noted
UACC-62 melanoma = conditions: 10 µM unless noted
LOX IMVI melanoma = conditions: 10 µM
SK-MEL-28 melanoma = conditions: 10 µM unless noted

Compound | growth (HCT-15 colon) | growth (HT29 colon) | growth (SNB-75 CNS) | growth (U251 CNS) | growth (PC-3 prostate) | growth (SK-MEL-5 melanoma) | growth (UACC-62 melanoma) | growth (LOX IMVI melanoma) | growth (SK-MEL-28 melanoma)
CCN(CC)c1ccnc(CNCCSC(c2ccccc2)(c2ccccc2)c2ccc(OC)cc2)c1 | -58.2% (active) | -63.1% (active) | 3.35% (active) | -80.3% (active) | -36% (active) | -99.9% (active) | -39.3% (active) | -99.2% (active) | -48.5% (active)
Cc1sc(C(NC(=O)OCCn2c([N+](=O)[O-])cnc2C)C(F)(F)Cl)nc1-c1ccc(OC(F)(F)F)cc1 (stereo not drawn) | -92.5% (active) | -83.4% (active) | -32.9% (active) | -85.7% (active) | -65.1% (active) | -99.5% (active) | -96.1% (active) | -98.3% (active) | -92.2% (active)
CC(=O)OC[C@@]1(C)C2CC[C@]3(C)C(CC=C4C5CC(C)(C)CC[C@]5(C(=O)Nc5ccc(C)cc5)CC[C@]43C)[C@@]2(C)C[C@@H](OC(C)=O)[C@@H]1OC(C)=O (stereo partly drawn) | 35.1% | 30.6% | 57% | 40.7% | 34.3% | 7.75% (active) | 48.2% | 12.5% | 77.1%
CCCSc1nc(NCCc2c[nH]c3ccccc23)c(C#N)c(-c2ccc(F)cc2)n1 | 18.8% | 15.6% | 85.7% | 28.2% | 23.8% | 13.1% | 54.6% | 21.1% | 63.3%
COc1ccc(-c2nc(SC(C)C)nc(NCCc3c[nH]c4ccccc34)c2C#N)cc1 | 15.3% | 8.23% (active) | 65.6% | 27.1% | 11.7% | 5.52% (active) | 73.6% | 21.2% | 69.7%
COc1ccc(-c2ccnc(SCc3cc4cc(Cl)ccc4[nH]c3=O)n2)cc1 | 80.8% | 84.7% | -7.9% (active) | 0.922% (active) | 29.6% | 37.4% | 42.5% | 80.9% | 64.3%
COc1ccc(C(SCCNCc2cc(N(C)C)ccn2)(c2ccccc2)c2ccccc2)cc1 | -19.5% (active) | -60.2% (active) | -0.256% (active) | -33.9% (active) | 2.15% (active) | -100% (active) | -3.86% (active) | -98.9% (active) | -65.3% (active)
Clc1cccc(-c2ccc(OCCCN3CCN(c4ccncc4)CC3)cc2)c1 | -69.8% (active) | -57.5% (active) | 42.8% | -73.6% (active) | -8.32% (active) | -98% (active) | -74.3% (active) | -94.9% (active) | -68.5% (active)
CCCCCCCCOc1cccc(S(=O)(=O)Nc2ccc(C)cc2C(=O)O)c1 | 92.4% | 110% | 94.9% | 91.5% | 88.2% | 89.1% | 85.4% | 101% | 106%
Nc1cccc(SCc2cc3ccccc3[nH]c2=O)c1 | 43.3% | 65.7% | 83.1% | 64.1% | 63% | -4.45% (active) | 4.09% (active) | 9.48% (active) | 61.6%
CC(C)Sc1nc(NCCc2c[nH]c3ccccc23)c(C#N)c(-c2ccc(F)cc2)n1 | 5.84% (active) | -6.22% (active) | 73% | 20.7% | 15% | 24.1% | 58.8% | -17.3% (active) | 71.1%
COc1ccc2c(c1)C(=N/N=C(\C)c1ccc(OC)c(S(N)(=O)=O)c1)C(=O)N2 | 98.2% | 96.3% | 66.3% | 74.4% | 83.3% | 91.5% | 77.5% | 95% | 94.1%
